This note sets out measurements from PubChem BioAssay (NCI).

What all share (test): NCI-60 one-dose screen, 48 h (100 = growth as untreated, 0 = no growth, -100 = all killed)
Common to all, as to settings: 10 µM unless noted

The test system of assay [1] is NCI-H23 lung.
In assay [2] the test system is NCI-H226 lung.
Assay [3] has as its system NCI-H322M lung.
Assay [4] relates to HOP-62 NSCLC.
The subject of assay [5] is NCI-H460 lung.
Assay [6] deals with HOP-92 NSCLC.
Assay [7] deals with NCI-H522 lung.
Assay [8] concerns A549/ATCC NSCLC.
Assay [9] has as its system 786-0 renal.
In assay [10] the test system is COLO 205 colon.

Molecules are shown by their SMILES. Compounds without any hit were thinned out: in the full panel of roughly 83,000, 20% have a hit.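 Testing used 96-well plates and a 48-hour single-concentration exposure. Example: -40 means 40% of the starting cells died.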 A number with no mark means an inactive call. The source made the active and inactive calls. The calls were made as follows: active = growth percent below 10; inactive = the rest.

As to `O=c1n(CC2CO2)c(=O)n(CC2CO2)n1CC1CO1` (stereo unspecified), the growth is 55.2% in [1]; 85.9% in [2]; 94% in [3]; 46% in assay [4]; 4.78% (active) in assay [5]; 48.6% in assay [6]. In addition, the growth in [7] is 31.4%; in assay [8], 49.4%; in [9], 36.9%.
On to `CC(=O)N=c1ccc2nc3c(cc(N)c4ccccc43)oc-2c1`, for which the growth in assay [1] is -27.8% (active); in assay [2] it was 80.4%; in assay [3], 3.7% (active); in assay [4], 1.21% (active); in [5] it was -41.2% (active); in [6] it was -56.9% (active). Further, the growth in assay [7] is -78.1% (active); in assay [8], 11.2%; in assay [9] it was -43.8% (active).
As for `CCNc1ncnc2[nH]ncc12`, the growth in [1] was 114%; in assay [2], 98.9%; in assay [3] it was 96.1%; in assay [4], 103%; in assay [5], 106%; in assay [6], 101%. The growth in assay [7] was 113%; in [8], 107%; in assay [9], 105%.
Take `Cc1cc(CO)c(O)c(CO)c1`: the growth in assay [1] is 121%; in [2], 115%; in assay [3], 98.7%; in assay [4], 107%; in [5], 107%; in assay [6], 96.4%. Moreover, the growth in assay [7] is 84.4%; in [8], 103%; in [9] it was 107%; in [10], 114%.
On to `CCC1CCC(C)NC1` (stereo unspecified), for which the growth is 91.3% in assay [1]; 93.4% in [2]; 108% in assay [3]; 101% in assay [4]; 99.7% in [5]; 87.3% in [6]. For the same compound, the values for the growth in assay [7], in assay [8] and in [9] were 99.2%, 105% and 102%, respectively.
As to `O=C(O)c1ccc([N+](=O)[O-])cc1S(=O)(=O)O`, the growth in [1] is 104%; in assay [2], 104%; in [3], 113%; in [4], 107%; in assay [5], 105%; in assay [6], 119%. For the same compound, the growth was 101% in [7], 97.2% in [8], 102% in [9] and 112% in assay [10].
Turning to `CCOC(=O)CNC(=O)Sc1ccc(C(C)(C)C)cc1`, the growth in assay [1] was 98.1%; in [2], 87.2%; in assay [3], 79.6%; in assay [4], 122%; in assay [5], 102%; in [6], 138%. The growth in assay [7] was 69.6%; in assay [8], 109%; in [9], 102%; in assay [10] it was 119%.
As to `O=C1C=Cc2ccccc2/C1=C/c1[nH]c(=O)[nH]c1O`, the growth is 51.7% in [1]; 45.2% in [2]; 57.8% in assay [3]; 41.3% in [4]; 84.8% in [5]; 45.9% in [6]. For the same compound, the growth in assay [7] is -17.7% (active); in [8] it was 82%; in [9] it was 27.6%; in [10], 34.3%.
As to `NCCCN1CCCC1=O`, the growth in assay [1] was 101%; in [2], 109%; in assay [3], 96.9%; in [4], 112%; in assay [5], 113%; in assay [6], 105%. Also, the growth in assay [7] was 92.6%; in [8], 91%; in assay [9] it was 105%; in [10], 111%.
For the compound `C[n+]1c(/C=C\C=C\N2CCCCC2)sc2ccccc21`, the growth is 12.1% in assay [1]; 17.7% in [2]; 17.6% in [3]; -29.1% (active) in assay [4]; 0.479% (active) in assay [5]; -42.3% (active) in assay [6]. Besides, the growth in [7] was -49.3% (active); in [8] it was -13.7% (active); in [9] it was -42.4% (active); in [10], -42.7% (active).
For `O=C(c1ccccc1)c1ccc(-c2ccc(O)cc2)cc1`, the growth in assay [1] is 66.1%; in [2], 89.3%; in assay [3], 37.8%; in assay [4], 43%; in assay [5], 43.8%; in [6] it was 71.7%. Also, the growth in [7] was 25.8%; in assay [8], 38.6%; in [9] it was 72.8%; in assay [10], 142%.
`Cc1onc(-c2ccccc2Cl)c1C(=O)Cl`: the growth is 114% in [1]; 110% in [2]; 101% in [3]; 86.5% in [4]; 103% in assay [5]; 77% in assay [6]. Besides, the growth in [7] was 108%; in assay [8], 96.9%; in assay [9], 101%; in assay [10], 108%.
As to `COC1OC(COC(C)=O)C(OC(C)=O)C(OC(C)=O)C1OC(C)=O` (stereo unspecified), the growth in [1] was 98%; in [2], 91.1%; in [3] it was 101%; in [4], 97.9%; in [5], 115%; in assay [6], 92.8%. In addition, the growth was 71.9% in assay [7], 91.5% in [8], 98.8% in [9] and 98.7% in [10].
As for `CC1(C)OC(=O)CC1=O`, the growth is 98.6% in assay [1]; 76.1% in assay [2]; 108% in assay [3]; 97.9% in assay [4]; 104% in [5]; 81.2% in assay [6]. The growth is 86.4% in assay [7], 69% in assay [8], 98.4% in assay [9] and 99.6% in assay [10].
Regarding `O=C(Nc1cccc(Cl)c1)c1ccc(Cl)cc1Cl`, the growth in assay [1] is 99.4%; in [2] it was 94.7%; in assay [3] it was 103%; in assay [4], 92.3%; in assay [5] it was 95.1%; in [6], 95.7%. The growth was 78.1% in assay [7], 81.1% in assay [8], 88.4% in [9] and 101% in [10].
Turning to `CNc1ccccc1C(N)=O`, the growth in assay [1] was 99%; in assay [2], 103%; in assay [3], 97.3%; in assay [4], 95.9%; in assay [5], 108%; in assay [6], 110%. In addition, the growth in assay [7] was 98.1%; in [8], 97.4%; in assay [9], 101%; in assay [10] it was 115%.
Take `COC1CC(OC(=O)c2ccc([N+](=O)[O-])cc2)C(COC(=O)c2ccc([N+](=O)[O-])cc2)O1` (stereo unspecified): the growth in assay [1] was 105%; in assay [2], 88.9%; in assay [3] it was 113%; in assay [4], 118%; in assay [5], 105%; in [6], 82.8%. Besides, the growth is 118% in assay [7], 103% in assay [8], 105% in assay [9] and 112% in assay [10].
As to `COc1cc(OC)c(NC(=O)C(Sc2nc(C)cc(C)c2C#N)c2ccccc2)cc1Cl` (stereo unspecified), the growth was 96.6% in assay [1]; 102% in assay [2]; 106% in assay [3]; 65.5% in assay [4]; 110% in assay [5]; 80.9% in assay [6]. The growth in [7] was 82.1%; in assay [8], 92.6%; in [9] it was 73.6%; in assay [10], 104%.
Consider `CCOC(=N)CC(=O)Nc1cccc(C)c1Cl`, for which the growth is 100% in assay [1]; 84.5% in assay [2]; 99.6% in [3]; 102% in assay [4]; 105% in assay [5]; 89.1% in assay [6]. Further, the growth in assay [7] is 110%; in [8] it was 106%; in assay [9], 106%; in assay [10], 100%.
In the case of `CC(=O)O[C@H]1CC[C@]2(C)C3=C(C(=O)C[C@H]2C1(C)C)[C@]1(C)CC[C@H]([C@H](C)CCC(=O)O)[C@@]1(C)CC3=O`, the growth was 98.3% in [1]; 107% in assay [2]; 105% in assay [3]; 95.4% in assay [4]; 89.8% in assay [5]; 107% in assay [6]. Moreover, the growth in [7] was 81.8%; in assay [8] it was 101%; in assay [9], 107%; in [10], 103%.
As for `N#Cc1ccc(OC(=O)Nc2cc(Cl)cc(Cl)c2)cc1`, the growth is -10.3% [100 µM] (active) in assay [1]; 1.99% [100 µM] (active) in assay [2]; -3.43% [100 µM] (active) in assay [3]; -13.7% [100 µM] (active) in assay [4]; 0.999% [100 µM] (active) in assay [5]; -35.9% [100 µM] (active) in assay [6]. Besides, the growth in assay [7] is -31.1% [100 µM] (active); in [8], 4.72% [100 µM] (active); in assay [9] it was 9.34% [100 µM] (active); in [10] it was -85.9% [100 µM] (active).
As for `CCCCN(C=S)CCCC`, the growth in [1] is 103%; in assay [2] it was 87.4%; in assay [3] it was 105%; in assay [4], 81.3%; in assay [5], 101%; in [6] it was 93.8%. Besides, the growth was 91.6% in assay [7], 86.4% in [8], 101% in assay [9] and 99.1% in assay [10].
In the case of `COC(=O)c1ccc([N+](=O)[O-])c(C)c1`, the growth in assay [1] is 107%; in assay [2], 102%; in assay [3], 93.2%; in [4], 98.5%; in [5] it was 105%; in [6] it was 90.4%. For the same compound, the growth is 107% in [7], 107% in [8], 103% in assay [9] and 111% in assay [10].
Take `CCCCCCCCCCCCCCCCCC(=O)NCCNC(=O)CCCCCCCCCCCCCCCCC`: the growth was 95.2% in assay [1]; 107% in [2]; 72.4% in assay [3]; 89.8% in assay [4]; 98.8% in [5]; 37.4% in assay [6]. Also, the growth in [7] is 98.7%; in assay [8], 94.5%; in assay [9], 91.9%; in [10], 84.5%.
Consider `COc1ccc(Nc2cc(Cl)ccc2C(=O)O)cn1`, for which the growth is 102% in assay [1]; 103% in assay [2]; 128% in [3]; 111% in assay [4]; 113% in assay [5]; 101% in [6]. Further, the growth in assay [7] was 100%; in assay [8], 103%; in [9] it was 111%; in [10], 103%.
`COc1cc(CC#N)c([N+](=O)[O-])cc1OC`: the growth in [1] was 96%; in assay [2], 105%; in [3], 105%; in assay [4], 113%; in [5], 106%; in assay [6] it was 99.8%. Besides, the growth is 102% in assay [7], 102% in [8], 102% in assay [9] and 110% in assay [10].
As to `Cc1ccc(NC(=O)c2ccccc2Cl)cc1`, the growth in [1] is 102%; in assay [2] it was 108%; in assay [3] it was 113%; in [4], 113%; in assay [5], 101%; in [6] it was 75.5%. For the same compound, the growth in [7] was 98.6%; in assay [8], 106%; in assay [9], 105%; in assay [10], 120%.
As for `O=C(O)Cc1cccc2ccccc12`, the growth in assay [1] was 121%; in [2], 117%; in assay [3] it was 105%; in assay [4], 106%; in assay [5], 109%; in assay [6], 103%. Moreover, the growth in assay [7] is 95.7%; in assay [8], 99.8%; in assay [9], 111%; in assay [10] it was 113%.
As for `COC(c1ccc2c(c1)OCO2)C(C)Br` (stereo unspecified), the growth is 95.2% in [1]; 93.1% in assay [2]; 100% in [3]; 82.8% in [4]; 104% in assay [5]; 74.9% in [6]. The growth is 84.6% in assay [7], 94% in [8], 112% in [9] and 94.5% in [10].
